# Pf growth 48h – P. falciparum growth inhibition at 48 hours (one generation); P. falciparum luciferase growth in erythrocytes, 48 h; Potency, µM (series often up to 28.7 µM), for inactives: top-dose activity change, negative = inhibition, most hits filed as inhibitors; 310,000 compounds, 5.9% hits; also: % is scaled to controls: 0 for no effect and ±100 for the full control effect
#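 Luciferase-expressing P. falciparum in infected erythrocytes (2% hematocrit, 0.1% parasitemia final) in RPMI 1640/0.5% Albumax were exposed to compound for 48 hours at 37 C, 5% CO2; growth read as luminescence.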
# Pf growth 96h – P. falciparum growth inhibition at 96 hour, primary screen for plastid delayed-death inhibitors. P. falciparum luciferase reporter growth, 96 h. Potency, µM (series often up to 28.7 µM), for inactives: at the top dose activity change, negative = inhibition, usual class: inhibitors. 320,000 compounds, 6.9% hits. AID 504834; also: % is scaled to controls: 0 for no effect and ±100 for the full control effect
#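 Parasite growth measured via integrated firefly luciferase reporter in P. falciparum. Infected erythrocytes at 2% hematocrit, 0.05% parasitemia final were treated 96 hours at 37 C under 5% CO2, and luminescence was read.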
# AMA1 RON2 block – AMA1-RON2 (P. falciparum) interaction inhibition; AlphaScreen AMA1-biotinylated RON2 peptide binding; Potency, µM (top dose mostly 58.2 µM), without a hit: at the highest dose activity change, negative = inhibition, usual class: inhibitors; 360,000 compounds, 0.2% hits; AID 720542;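 also: 0% = vehicle wells and -100% = peptide control; nearly all actives have a fitted effect of over 45% in size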
#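 AMA1 (3D7) with his tag at 25 nM final met compounds first, then biotinylated RON2 peptide at 25 nM; detection used donor plus acceptor beads, 10 µg/mL apiece, read by AlphaScreen after 30 min at room temperature.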
# SARS PLP yeast – blocks SARS-CoV papain-like protease in a yeast assay; Potency, µM (titrated, usually from 32.9 µM), inactives show at the top dose activity, positive = growth rescue, most hits filed as activators; 330,000 compounds, 0.19% hits; S. cerevisiae expressing SARS-CoV PLpro, growth rescue; AID 485353; calls by dose curve; also: 0% is about no effect; nearly all actives have a fitted effect of over 55% in size
# Starred values were filed as active, the others as inactive; ? = inconclusive; / = no result given. The list is not random: actives were taken first. Their share in the collection is about 9.4%. Unless noted, calls follow the shape of the dose curve; as a rule, active = well fitted curve in the direction sought with a large enough effect; inconclusive = small, poorly fitted or top-dose-only effect, or another doubt; inactive = no such curve, though single readings can be large; an effect the other way counts as inactive or inconclusive. Potency is read from the fitted curve at half-maximal effect.
SMILES,Pf growth 48h,Pf growth 96h,AMA1 RON2 block,SARS PLP yeast
CC12CCC(C(=O)NCCN3CCCCC3)(CC1=O)C2(C)C (stereo not drawn),13%,?,-6%,5%
COc1ccccc1NC(=O)Cn1c(=O)oc2cc(S(=O)(=O)N3CCCC3)ccc21,?,163%,-2%,3%
Cc1ccc(OCCNC(=O)Cn2cnc3c(=O)n(C)c(=O)n(C)c32)cc1C,-8%,-3%,-3%,-5%
O=C(c1ccc(Br)o1)N1CCC(Cc2ccccc2)CC1,13µM*,-17%,?,-6%
CN(CCn1ccnc1)Cc1cn(Cc2ccccc2)nc1-c1ccc2c(c1)OCO2,?,?,-12%,-6%
COc1cc([N+](=O)[O-])ccc1NC(=O)CCCOc1cccc(C)c1C,8%,2.9µM*,-13%,-12%
COc1ccccc1NS(=O)(=O)c1ccc(C(=O)NCc2ccncc2)cc1,42%,22%,-11%,1%
O=C(Nc1nc2ccccc2[nH]1)c1cccc([N+](=O)[O-])c1,0%,8%,104%,1%
O=C1c2ccccc2-c2onc3c(N4CCN(CCO)CC4)cc(N4CCN(C(=O)c5ccco5)CC4)c1c23,?,?,14µM*,-4%
COc1ccc(-c2ccc([C@H]3[C@H]4C=CC[C@@H](C)[C@@H]4C(=O)N3Cc3ccccc3)c(F)c2)cc1,12µM*,?,10%,-5%
COc1ccc(CC(NC(C)=O)C(=O)NC2CCN(c3c(Cc4ccccc4)c(C)nc4ncnn34)CC2)cc1OC (stereo not drawn),12µM*,?,/,?
COc1ccc([C@@H]2[C@@H]3C(=O)N(C(C)(C)C)C(=O)[C@@H]3[C@]3(Cc4ccccc4)C(=O)N(c4cccc(F)c4)C(=O)N23)cc1,?,9.3µM*,1%,2%
CC(C)CNC(=S)NC1CC2CCCC(C1)N2Cc1cccs1 (stereo not drawn),13µM*,3.7µM*,-9%,15%
O=C(CCCc1nc(-c2ccc(Cl)cc2)no1)NC1CCCC1,-20%,4.7µM*,-2%,0%
CCNc1nc(OCCNC(C)=O)nc(N(C)C)n1,66%,1.5µM*,-22%,-3%
O=C(Nc1cccc(-c2ccc3nncn3n2)c1)C(F)(F)F,21%,81%,4%,9%
Cc1onc(-c2ccccc2Cl)c1C(=O)O/N=C(\N)c1ccccc1,?,17%,-13%,-3%
COc1cc(/C=N/n2c(-c3ccc4c(c3)NC(=O)CO4)csc2=Nc2cccc(C)c2)ccc1O,?,4.7µM*,2%,-1%
CCCNC(=O)Cn1c(=O)/c(=C\c2ccc(-c3cccc([N+](=O)[O-])c3)o2)s/c1=C\C(=O)C(C)(C)C,1.7µM*,1.3µM*,-7%,4%
CCCn1c(=NC(=O)CS(=O)(=O)c2ccccc2)sc2cc(S(C)(=O)=O)ccc21,?,?,6%,-2%
O=C(N/N=C/C(Br)=C\c1ccccc1)c1ccco1,2.6µM*,4.1µM*,2%,-5%
CCOc1cc(N2C(=O)CC3CS(=O)(=O)CC32)c(OCC)cc1NC(=O)c1ccccc1 (stereo not drawn),-7%,62%,-2%,2%
CC(C)NS(=O)(=O)c1ccc(NC(=O)C(C)OC(=O)CCC(=O)c2cccs2)cc1 (stereo not drawn),3%,-2%,-5%,-2%
CCOC(=O)c1ccc2c(c1)[n+](CC)c(C)n2-c1ccccc1,?,?,0%,0%
Cn1c2c(c(=O)n(C)c1=O)C(c1ccc(Br)cc1)Nc1ccccc1O2 (stereo not drawn),/,33%,4%,2%
SMILES,Pf growth 48h,Pf growth 96h,AMA1 RON2 block,SARS PLP yeast
O=C1NC2=C(C(=O)CCC2)C(c2ccc(OC(F)F)cc2)N1 (stereo not drawn),2%,3%,-16%,5%
CC(=O)c1cccc(Nc2nc(-c3sc(N)nc3C)cs2)c1,?,17µM*,61%,-4%
COc1ccc(Cc2nnc(NC(=O)c3c(-c4ccccc4)noc3C)s2)cc1,-12%,55%,-5%,-7%
COc1cccc(CNc2ccc(F)c([N+](=O)[O-])c2)c1O,9%,20%,-19%,-2%
Cc1cc(C)nc(NS(=O)(=O)c2ccc(NC(=O)CN3C(=O)c4ccccc4C3=O)cc2)n1,8%,/,/,-3%
Cc1cc(N2CCN(c3ccccc3F)CC2)nc2cc(O)ccc12,10µM*,0%,5%,2%
COc1ccccc1C(=O)NCCC(=O)NCC1CCCCC1,/,/,-4%,-22%
N#Cc1ccc(NC(=O)Nc2ccc(Oc3ccc(NC(=O)Nc4ccc(C#N)cc4)cc3)cc2)cc1,1.7µM*,?,1%,3%
